Test results from PubChem BioAssay.
Calls of active or inactive are those of the source.

How the values were obtained:
[1] = test system: XIP peptide (Xip251-270) binding; test: small-molecule binders of XIP peptide, primary screen, biochemical, small-molecule microarray, fluorescence 635/667 nm, 0.1 µg/mL protein (AID 1182); details: fluorescent protein binding, 635 nm, higher = more signal, called active from +8 up or from −8 down
XIP peptide (Xip251-270) = test: small-molecule binders of XIP peptide, primary screen, biochemical, small-molecule microarray, fluorescence 635/667 nm, 0.5 µg/mL protein (AID 1183); details: small-molecule microarray binding, fluorescence 635 nm; higher = more signal
[2] = Plasmodium falciparum growth inhibition, primary screen, strain 3D7, DAPI fluorescence, 100 nL (AID 1184);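 further: parasites grown inside human red blood cells in medium with human serum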; details: P. falciparum 3D7 growth, 3 d, higher = more signal
[3] = target: Homeobox protein Hox-A13 (Mus musculus) (UniProt Q62424); test: inhibitors of HoxA13-DNA binding, primary screen, biochemical, fluorescence polarization, labeled oligonucleotide (AID 1185); details: 15 min, higher = more signal, called active from +8 up or from −8 down
Chain of Homeobox protein Hox-A13 (Mus musculus) (Q62424 whole entry, looked up): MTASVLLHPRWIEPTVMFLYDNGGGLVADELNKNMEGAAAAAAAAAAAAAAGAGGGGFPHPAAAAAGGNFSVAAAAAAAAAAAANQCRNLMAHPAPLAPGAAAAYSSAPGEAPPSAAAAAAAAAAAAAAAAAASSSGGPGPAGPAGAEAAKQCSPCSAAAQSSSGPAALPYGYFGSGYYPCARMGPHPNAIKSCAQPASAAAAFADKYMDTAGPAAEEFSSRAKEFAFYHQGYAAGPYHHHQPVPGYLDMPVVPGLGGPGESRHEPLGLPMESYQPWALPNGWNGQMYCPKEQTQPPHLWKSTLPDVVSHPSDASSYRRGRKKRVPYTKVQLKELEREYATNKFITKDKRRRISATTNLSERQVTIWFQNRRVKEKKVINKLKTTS

Row | Structure (SMILES) | composite z-score [1] | composite z-score (XIP peptide (Xip251-270)) | z-score [2] | z-score [3]
1 | C=CC[C@@H]1C=CC(ON=C(C)C)[C@@H](CO)O1 (some centres not stated) | -0.649 (inactive) | -0.0372 | 0.367 | 2.62 (inactive)
2 | CC(=O)OC[C@H]1O[C@H](CC=NO[C@@H](C)c2cc(-c3c(C)cc(C)cc3C)no2)C=C[C@@H]1OC(C)=O | 0.205 (inactive) | -0.445 | -0.863 | -5.88 (inactive)
3 | CC=CC1=C(CO)[C@H](O)[C@H]2O[C@H]2[C@@H]1O | 0.353 (inactive) | 0.374 | 0.0425 | -0.101 (inactive)
4 | COC(=O)[C@@H]1CC[C@H](C)[C@@H](c2ccc(C)cc2)N1C(=O)c1ccc(C=NOC[C@H]2O[C@H](c3ccccc3)C=C[C@@H]2Oc2ccc(OC)cc2)cc1 | 0.176 (inactive) | 0.313 | -1.14 | -0.0628 (inactive)
5 | CC(=O)OC[C@H]1O[C@H](CC=NO[C@@H](C)c2cn([C@H](CO)Cc3ccccc3)nn2)C=C[C@@H]1OC(C)=O | -0.0018 (inactive) | 0.361 | -1.13 | -0.583 (inactive)
6 | CCOC(=O)CCN1C(=O)[C@H]2[C@H]3[C@H](O)[C@H](O)CC(=NOCC=C(C)CCC=C(C)C)[C@H]3CC[C@H]2C1=O | -0.322 (inactive) | -0.206 | 0.241 | 0.765 (inactive)
7 | O=C1C2=CC[C@H]3C(=O)N(C4CCCCC4)C(=O)[C@H]3[C@H]2[C@H](O)[C@@H]2O[C@H]12 | 0.381 (inactive) | -0.274 | -1.98 | -5.22 (inactive)
8 | CCOC(=O)[C@H](Cc1ccccc1)NC(=O)CCC1CC(OC(=O)NCc2cccc3ccccc23)CC2(CCCC(COC(=O)NCCc3ccccc3OC)O2)O1 (some centres not stated) | 0.248 (inactive) | 0.374 | -1.95 | -0.95 (inactive)
